The entries come from a sample that favours hits as a whole.
S aureus helic = blocks Staphylococcus aureus DNA helicase | purified S. aureus helicase, fluorescence unwinding assay | inhibition, % (test concentration not listed) | 0.05% of 120,000 active; in the data active = inhibition above about 25%, passing the limit was not always enough
Sa growth inh = blocks Staphylococcus aureus growth. relative growth, % (test concentration not listed). AID 720641. 0.53% of 170,000 active. S. aureus RN4220 growth, OD600, 20 h, 42 °C; hits give low values;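 active = relative growth at most 50% at the other temperature and 20+ points below 30 °C, or under 10% at both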
Each line names hits and unclear results; the compound was inactive in the other large screens.

O=C(NC1CCCCC1)c1sc(=S)n2c1[nH]c(=O)c1ccccc12	Sa growth inh -0.2
COc1ccc(NC(=O)c2nc(S(C)(=O)=O)ncc2Cl)cc1Cl	none
Cc1nccc(-c2cccc(N/N=C(\C#N)S(=O)(=O)c3ccccn3)c2)n1	none
COc1ccc(-n2nnnc2SCSc2nnnn2-c2ccc(OC)cc2)cc1	none
Oc1c(Cl)cc(Cl)c2cccnc12	none (no result: S aureus helic)
O=C(O)/C=C/C(=O)Nc1ccc(C2CCCCC2)cc1	none (no result: S aureus helic)
COc1ccc(-c2cc(C(F)(F)F)nc(S(C)(=O)=O)n2)cc1	Sa growth inh 28 (no result: S aureus helic)
CCc1ccc(NC(=O)CC2C(=O)OCCN2CC)cc1 (configuration not stated)	none (no result: S aureus helic)
CC(C)(O/N=C(\C(=O)N[C@@H]1C(=O)N2C(C(=O)[O-])=C(C[n+]3ccccc3)CSC12)c1csc(N)n1)C(=O)O (some centres not stated)	none (no result: S aureus helic)
CC1(C)C(C(=O)O)N2C(=O)CC2S1(=O)=O (configuration not stated)	Sa growth inh 27
CCCCOc1cccc2c1CCN(C)C2=O	none
O=C(NCCc1ccccc1)c1sc(=S)n2c1[nH]c(=O)c1ccccc12	none
COc1cccc(-n2nnnc2S(=O)(=O)Cc2ccccc2)c1	Sa growth inh -1.1
Cc1oc2c(c1C(=O)NCc1ccccc1)C(=O)c1ccccc1C2=O	none
COc1ccc(-c2cc(C(F)(F)F)nc(NCc3ccccc3)n2)cc1	none (no result: S aureus helic)
On1ccccc1=S	Sa growth inh 0.4
NC(=O)CN1C(=O)c2cccc3cccc1c23	none
CCN1CCN(C(=O)c2ccc3c(c2)NC(=O)c2ccccc2S3)CC1	none
CC[C@H]1OC(=O)[C@H](C)[C@@H](O[C@H]2C[C@@](C)(OC)[C@@H](O)[C@H](C)O2)[C@H](C)[C@@H](O[C@@H]2O[C@H](C)C[C@H](N(C)C)[C@H]2O)[C@](C)(O)C[C@@H](C)/C(=N/OCOCCOC)[C@H](C)[C@@H](O)[C@]1(C)O	Sa growth inh -0.5 (no result: S aureus helic)
Cc1cc(OCC(=O)NCc2ccco2)c(C)cc1Br	none
CC(C)CCC(=O)Nc1ccc(S(=O)(=O)N2C(C)CCCC2C)cc1 (configuration not stated)	none
CC1N(C)c2cc(NC(=O)c3ccco3)c(P(=O)(Nc3cccc(C(F)(F)F)c3)N3CCOCC3)cc2C1(C)C (configuration not stated)	none
CC(C)c1ccc(-c2nnn(CC(=O)c3ccc(NS(C)(=O)=O)cc3)n2)cc1	none
C=C1N(C)c2ccc(NC(=O)c3ccccc3)cc2C1(C)C	Sa growth inh 8.3
Cc1c(C(=O)C(C#N)c2nc3ccccc3[nH]2)oc2c(Cl)cccc12 (configuration not stated)	none
C=CCNC(=O)c1ccccc1NC(=O)CC	none
N=C1S/C(=C\c2ccc(F)cc2)C(=O)N1c1nccs1	Sa growth inh 5.1
N#CC(C#N)=C(Nc1ccccc1Cl)SCc1cccc(F)c1	Sa growth inh 0.1
Cc1nn(CCC#N)c2c1C(c1ccc3c(c1)OCO3)C1=C(CC(C)(C)CC1=O)N2 (configuration not stated)	none
CCOc1ccc(C(=O)C(C)Sc2nnnn2-c2ccc(OC)cc2)cc1 (configuration not stated)	S aureus helic 29.0
CCOC(=O)c1c(C)[n+]([O-])c2ccc3c(non3O)c12	none
Cc1c(C(=O)NN)c2cc(O)ccc2n1C	none
CC1=NN(c2cccc(C(F)(F)F)c2)C(=O)C1	Sa growth inh 0.4
O=C(/C=C/c1cn(-c2ccccc2)nc1-c1ccc(F)cc1)N1CCOCC1	none
CCOc1nnc(NS(=O)(=O)c2ccc(N=Cc3ccccc3O)cc2)s1	Sa growth inh 7.8
COCC1=C(C(=O)OC(C)OC(=O)OC(C)C)N2C(=O)[C@@H](NC(=O)C(=NOC)c3csc(N)n3)[C@H]2SC1 (some centres not stated)	none (no result: S aureus helic)
Cc1nc2ccccc2nc1C(N)=O	none
CC1c2ccsc2CCN1C(=O)c1ccc(Cl)cc1 (configuration not stated)	none (no result: S aureus helic)
O=C(OCc1cn2cc(Cl)ccc2n1)c1ccc(N2CCCC2=O)cc1	none
C/C=C\C1=C(C(=O)O)N2C(=O)C(NC(=O)C(N)c3ccc(O)cc3)C2SC1 (configuration not stated)	Sa growth inh 1.2 (no result: S aureus helic)
COC(=O)c1cccc(C(=O)OC)c1	none
N#CCCn1cc(C(=O)CSc2nnc(-c3ccccc3Cl)n2C2CCCC2)c2ccccc21	none
O=c1c(=NNc2nn[nH]n2)c(=O)c2ccccc12	Sa growth inh 1.4
CCn1cnc2cc(NCc3cccc(OC)c3)ccc21	none
C=C(C)CN(CC)c1nc(N)c2c(N)nc3c(c2c1C#N)CC(=O)N3CC1CCCO1 (configuration not stated)	none
N#CC(C#N)=NNc1ccccc1C(N)=O	Sa growth inh -0.5
O=C(NC(C(F)(F)F)C(F)(F)F)OCc1ccc(F)cc1	none
CCCCOc1ccc(C(=O)OCC2CCCN3CCCCC23)cc1OC (configuration not stated)	Sa growth inh 43
CCOc1cccc(OCC)c2c(C)[n+](C)c(C)c1-2	S aureus helic 58
CC[n+]1c(C)sc2ccccc21	none
Cc1c2c(=O)n(-c3ccccc3)[nH]c2cc(=O)n1CC1CCCO1 (configuration not stated)	none
CCc1c(C)sc2c1CCN(Cc1ccc(F)cc1)C2c1ccccc1 (configuration not stated)	Sa growth inh -1.1 (no result: S aureus helic)
CCc1c(C)sc2c1CCN(C(=O)Nc1cc(C)cc(C)c1)C2c1ccccc1 (configuration not stated)	none (no result: S aureus helic)
CC(=O)/C=C(\O)c1ccc(Cl)cc1	none
O=C(Nc1ccc(Cl)c(Cl)c1)OCc1cccnc1	Sa growth inh 8.0
C=CCN1C(=O)S/C(=C/c2ccc(OC)c(OCC)c2)C1=O	none
O=C(Nc1cccc(-c2ncon2)c1)c1ccc(Cl)cc1	none (no result: S aureus helic)
Cn1ccccc1=S	none
Cc1ccc(C)c(/C(O)=C2/C(=O)C(=O)N(CCc3ccccc3)C2c2ccc(O)cc2)c1 (configuration not stated)	none (no result: Sa growth inh)
CC1(C)[C@H](C(=O)O)N2C(=O)C[C@H]2S1(=O)=O	none (no result: S aureus helic)
CCn1c2ccccc2c2cc(N=C=S)ccc21	none
CNC(=O)Nc1cc(C(F)(F)F)cc(C(F)(F)F)c1	none (no result: S aureus helic)
CC(CCc1ccccc1)NC(=O)CSc1nc2ccccc2[nH]1 (configuration not stated)	none
CC1CCC2(CC1)C(=O)N(S(=O)(=O)c1cccc(C(F)(F)F)c1)C(=O)N2C (configuration not stated)	none
Cc1oc2c(c1C(=O)O)C(=O)c1ccccc1C2=O	none
O=C(O)/C=C/C(=O)c1ccc(C2CCCCC2)cc1	Sa growth inh -0.9 (no result: S aureus helic)
CCc1c(C)sc2c1CCN(Cc1cccc(F)c1)C2c1ccccc1 (configuration not stated)	Sa growth inh -1.3 (no result: S aureus helic)
NC1=Nc2ccccc2CC1	none
COC(=O)c1cn(NC(=O)CSc2ccncc2)c(=O)c2ccccc12	none
O=C1c2ccccc2C(=O)c2c1oc1c3c(ccc21)OCN(Cc1ccccc1)C3	none
O=C(C=C1SCCS1)c1cccs1	none (no result: S aureus helic)
CCC[C@@H]1C[C@@H](C(=O)N[C@@H]([C@H]2O[C@H](SC)[C@H](O)[C@@H](O)[C@H]2O)[C@@H](C)O)N(C)C1	Sa growth inh 0.0 (no result: S aureus helic)
Cc1oc2c(c1C(=O)NCCCN1CCOCC1)C(=O)c1ccccc1C2=O	Sa growth inh 1.7
CC[n+]1c(C)sc2cc(SC)c(OC)cc21	Sa growth inh 1.8
